“And” between values parts separate entries of the source, which are not always exact repeats. Equal entries are not always repeated. The panel holds about 83,000 compounds, 20% with a hit somewhere; the sample as a whole holds those more often.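 Single-concentration screen, 48 h exposure, 96-well plates. Endpoint: percent growth. Below 10 = active.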 The source made the active and inactive calls.
The compounds below were run on MCF7 breast (assay: NCI-60 one-dose screen, 48 h (100 = growth as untreated, 0 = no growth, -100 = all killed)). Settings: 10 µM.
Protocol: Growth inhibition of the MCF7 human tumor cell line is measured as a screen for anti-cancer activity. Cells are grown in 96 well plates and exposed to the test compound for 48 hours. Compounds are tested at a single concentration, which is 10^-5 M for most compounds. The reported endpoint is percent growth (GI% or GIPRCNT), where numbers from 0 - 100% represent growth inhibition, and numbers from -100% - 0 represent cell death. For example, a value of 40 represents 60% growth inhibition. A value of 0 means no net growth occurred over the course of the experiment. A value of -40 indicates 40% of cells at the beginning of the experiment died by the end of the experiment. A value of -100 means all cells are dead at the end of the experiment.
NCI-60 Human Tumor Cell Lines Screen was performed using the standard one-dose NCI protocol, which is described in more detail at https://dtp.cancer.gov/discovery_development/nci-60/default.htm.
Compounds with GIPRCNT values below 10 were considered active. Activity score was based on GIPRCNT using the following formula: […]
Score is 0 for GIPRCNT values of 100 or above, 50 for GIPRCNT values of 0, and 100 for GIPRCNT values of -100.
For `S=c1nc[nH]c2nc[nH]c12`, the growth was 10.7% (inactive).
With `O=c1ccn2c(n1)OC1CC2OC1COC(c1ccccc1)(c1ccccc1)c1ccccc1` (stereo not given) the growth was 95.4% (inactive).

Same assay, conditions: 10 µM unless noted
In the case of `COC(=O)c1nc(=S)[nH]c(C(=O)OC)c1C(=O)c1ccc(OC)cc1`, the growth is reported as 93.6% (inactive).
For `O=C(N=C1C(=O)C2(CCCCC2)C2(N=C(c3ccccc3)OC2=O)C12CCCCC2)c1ccccc1` (stereo not given), the growth was 51.3% (inactive).
For `Nc1ccc(Cl)c(S(=O)(=O)O)c1`, the growth was 101% (inactive).
In the case of `Nc1nc(-c2ccccn2)cc(-c2cc(-c3ccccn3)nc(N)n2)n1`, the growth is reported as 92.2% (inactive).
In the case of `O=S(=O)(O)c1ccc2cc(O)ccc2c1`, the growth is reported as 99.8% (inactive).
`CNc1ccc(O)cc1` was tested, and the growth was 94.9% (inactive) and 110% (inactive).
In the case of `O=C(c1ccccc1)C1(Br)CCCCC1`, the growth is reported as 96% (inactive).
In the case of `CC(=O)Nc1cscc1NC(C)=O`, the growth is reported as 94.5% (inactive).
`Cc1cc(Cl)nc(Nc2ccccc2)n1` was tested, and the growth was 93.7% (inactive).
For `O=C(O)C1CSCN1` (stereo not given), the growth was 95.4% (inactive).
With `CC(=O)c1cc2ccccc2o1` the growth was 95.6% (inactive).
For `O=C1C=CC(n2cc(F)c(=O)[nH]c2=O)O1` (stereo not given), the growth was 30.1% (inactive).
With `C/C(CC(C)C)=N/NC(N)=S` the growth was 21.3% (inactive).
With `CCOCCC(=O)O` the growth was 104% (inactive).
In the case of `CC(=O)C[n+]1ccccc1Sc1ccc(Cl)cc1`, the growth is reported as 65% (inactive).
In the case of `O=C1c2ccccc2C(c2ccccc2)C1c1ccccc1` (stereo not given), the growth is reported as 69.3% (inactive).
With `Cc1c(Cl)c(C)c(Cc2c(C)c(Cl)c(C)c(Cl)c2O)c(O)c1Cl` the growth was 1.6% (active).
With `CCN(C)c1ccccc1` the growth was 90.7% (inactive).
`COc1ccc(CCN=Cc2ccc(Cl)cc2)cc1OC` was tested, and the growth was 96.1% (inactive).
In the case of `CCN(CC)CCNC(=O)c1ccc(NCN2C(=O)NC(c3ccccc3)(c3ccccc3)C2=O)cc1`, the growth is reported as 98.4% (inactive) and 94.6% (inactive).
With `Nc1ccccc1SC(CC(=O)c1ccccc1)c1cccc([N+](=O)[O-])c1` (stereo not given) the growth was 19.3% (inactive) and 19% (inactive).
`CCCCCCCCCCCCCCCCC(=O)O` was tested, and the growth was 93.9% (inactive).
With `CCOC(=O)c1ccc(C(=N)N)cc1` the growth was 95.3% (inactive).
In the case of `CCCCOC1NC(=O)NC(=O)C1(F)C(=O)OCC` (stereo not given), the growth is reported as 46.6% (inactive) and 27.8% (inactive).
In the case of `COc1ccc2oc3c(ccc[n+]3C)c(=O)c2c1`, the growth is reported as 100% (inactive).
With `O=C(NC(CSSCC(NC(=O)OCc1ccccc1)C(=O)O)C(=O)O)OCc1ccccc1` (stereo not given) the growth was 94.3% (inactive) and 93.2% (inactive).
`CCCCC/C(C)=N\NC(N)=S` was tested, and the growth was 19.6% (inactive).
In the case of `O=C(NC(=O)c1ccc(F)c(Cl)c1)NC1CC1`, the growth is reported as 100% (inactive) and 89.6% (inactive).
With `CCOC(=O)CN1CCC(C(=O)OCC)CC1` the growth was 103% (inactive).
For `CCC(C)(O)CCC(C)(O)CC` (stereo not given), the growth was 92.4% (inactive).
For `Cc1cccc(Cl)c1N`, the growth was 99% (inactive).
`O=C1c2cccnc2-c2ncccc21` was tested, and the growth was 109% [100 µM] (inactive).
With `Cc1ccc(C(=O)c2ccc(C)cc2)cc1` the growth was 99.9% (inactive) and 95.3% (inactive).
For `CCOP(=O)(OCC)/C(C#N)=C/c1c(C)[nH]c2ccccc12`, the growth was 96.2% (inactive).
In the case of `C(#CCN1CCOCC1)CCCN1CCOCC1`, the growth is reported as 91.9% (inactive) and 99.5% (inactive).

Same assay, conditions: 50 µM
For `S=c1nc[nH]c2nc[nH]c12`, the growth was 6.35% (active).

Same assay, conditions: 100 µM
For `O=c1ccn2c(n1)OC1CC2OC1COC(c1ccccc1)(c1ccccc1)c1ccccc1` (stereo not given), the growth was 46.7% (inactive).

Same assay, conditions: 750 µM
In the case of `S=c1nc[nH]c2nc[nH]c12`, the growth is reported as 4.16% (active) and -35.5% (active).

— PubChem BioAssay (NCI)
